Laboratory results published in PubChem BioAssay AID1851 (National Center for Advancing Translational Sciences (NCATS), 2009).
The campaign covered roughly 16,000 compounds. About 5,800 (36%) were called active. Not shown: some 23% with an inconclusive outcome. This is one part of the list. A number with no mark means an inactive call. Calls come from the whole dose curve; as a rule, active = well fitted curve in the direction sought with a large enough effect; inconclusive = small, poorly fitted or top-dose-only effect, or effect the other way; inactive = no such curve, though single readings can be large or run the other way.

What follows are molecules tested against Cytochrome P450 2C19 (Homo sapiens) (UniProt P33261) (assay: Cytochrome panel assay with activity outcomes). Conditions: recombinant CYP, pro-luciferin dealkylation, luminescence, p450-cyp2c19; series mostly up to 57.1 µM.
% is set by controls: 0 for no effect and ±100 for the full control effect.

Sequence of Cytochrome P450 2C19 (Homo sapiens) (P33261 whole entry, looked up): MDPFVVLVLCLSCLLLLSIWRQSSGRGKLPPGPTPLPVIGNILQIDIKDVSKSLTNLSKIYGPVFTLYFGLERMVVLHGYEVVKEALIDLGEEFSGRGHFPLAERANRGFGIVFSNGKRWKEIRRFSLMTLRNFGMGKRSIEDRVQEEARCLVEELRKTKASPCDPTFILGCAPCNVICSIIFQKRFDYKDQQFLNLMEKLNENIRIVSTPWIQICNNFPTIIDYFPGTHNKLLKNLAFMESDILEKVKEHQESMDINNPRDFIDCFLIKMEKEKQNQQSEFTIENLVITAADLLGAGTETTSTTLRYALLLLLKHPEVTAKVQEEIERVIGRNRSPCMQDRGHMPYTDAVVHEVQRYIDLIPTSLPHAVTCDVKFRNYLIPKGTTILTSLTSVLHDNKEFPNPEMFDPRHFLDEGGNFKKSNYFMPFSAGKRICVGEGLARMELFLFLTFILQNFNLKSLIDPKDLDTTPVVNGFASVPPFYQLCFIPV

SMILES | AC50 | activity, negative = inhibition
COc1cccc(Nc2ncc3nc(-c4cccs4)c(=O)n(CCC#N)c3n2)c1 | inactive | –
Cc1ccc(CS(=O)(=O)CCC(=O)NCCCOC(C)C)cc1 | inactive | –
CC(C)N(Cc1ccccc1)S(=O)(=O)c1n[nH]c(C(C)(C)C)n1 | – | -40.1% [at 11.4 µM]
CCOC(=O)C1=C(C)N=C2SC(C(=O)OC)=CC(=O)N2C1c1ccc(F)cc1 (configuration not stated) | 1.26 µM (active) | –
CCCCCCOC(=O)C(C#N)c1nc2ccccc2nc1N1CCN(CC)CC1 (configuration not stated) | 8.91 µM (active) | –
O=C(Nc1cccc(F)c1)/C(=C\c1ccco1)NC(=O)c1cccs1 | 14.1 µM (active) | –
Cc1nnc(NC(=O)c2oc3c(ccc4ccccc43)c2C)s1 | 10 µM (active) | –
COCC(=O)N1CCC2(CCN(Cc3ccccc3OC)CC2)CC1 | inactive | –
CCN(CC)C(=O)CSc1nc(O)cc(=O)n1CC | inactive | –
COc1ccc(C(=O)n2c(SC)nc3cc4c(cc32)OCCO4)cc1 | 10 µM (active) | –
Cc1nc2cnc(Oc3ccccc3)nc2n(CCc2ccccc2)c1=O | inactive | –
CCCCCCCCCCCCCCCCCC(=O)O[C@H](CC(=O)O)C[N+](C)(C)C | inactive | –
CSc1nc(Oc2ccc(F)cc2)c2ccccc2n1 | 7.08 µM (active) | –
COc1ccccc1NC(=O)CSc1nc2ccccc2cc1Cc1ccccc1 | 0.0398 µM (active) | –
N[C@H](C(=O)O)[C@H](O)C(=O)O | inactive | –
CC(=O)N(/N=C1\Sc2ccccc2C1=O)c1ccccc1C | 4.47 µM (active) | –
CC[C@@H]1OC(=O)[C@H](C)[C@H](O[C@@H]2C[C@](C)(OC)[C@H](O)[C@H](C)O2)[C@H](C)[C@H](O[C@@H]2O[C@@H](C)C[C@@H](N(C)C)[C@@H]2O)[C@](C)(O)C[C@H](C)[C@@H]2N[C@H](COCCOC)O[C@H]([C@@H]2C)[C@]1(C)O | inactive | –
CC(=O)NC1=NC(=O)C(C)S1 (configuration not stated) | inactive | –
Cc1cc(C)c(C)c(S(=O)(=O)ON2C(=O)c3ccccc3C2=O)c1C | 3.16 µM (active) | –
Cc1ccccc1C(=O)NNC(=O)c1ccoc1C | inactive | –
N#CC1=C(N)OC2=C(C(=O)CCC2)C12CCC1(CC2)OCCO1 | inactive | –
C(=N\N1CCN(C2c3ccccc3-c3ccccc32)CC1)/c1cccnc1 | 0.251 µM (active) | –
CC1(C)CC(NCc2ccc3c(c2)OCO3)CCO1 (configuration not stated) | 11.2 µM (active) | –
COc1ccccc1CN1CC2(CCN(C(=O)c3cnccn3)CC2)C1 | inactive | –
Cc1nc2cnc(N3CCN(C)CC3)nc2n(Cc2ccc(F)cc2)c1=O | inactive | –
Cc1ccc(-n2ccnc2SCC(=O)N(CC(C)C)C2CCS(=O)(=O)C2)c(C)c1 (configuration not stated) | 10 µM (active) | –
Cn1c(C(F)(F)F)nc2c(=O)oc3ccccc3c21 | inactive | –
